Among the test systems are SR leukemia; RPMI-8226 leukemia; OVCAR-8 ovarian; OVCAR-5 ovarian; OVCAR-4 ovarian; SK-OV-3 ovarian; IGROV1 ovarian; OVCAR-3 ovarian; HS 578T breast; NCI/ADR-RES ovarian; T-47D breast; BT-549 breast; MDA-MB-435 melanoma; SW-620 colon; MCF7 breast; HCT-116 colon; HCC-2998 colon; KM12 colon.
Holding throughout (test): NCI-60 one-dose screen, 48 h (100 = growth as untreated, 0 = no growth, -100 = all killed)
Details in all cases: 10 µM unless noted

Each structure is given as a SMILES string. Compounds without any hit were thinned out: in the full panel of roughly 83,000, 20% have a hit.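 Single-dose data. Exposure time 48 hours. Values below 10 considered active.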 Values without a mark were called inactive. Calls of active or inactive are those of the source.

For `COc1cc(-c2cc3ncccc3c3nc(OCCN(C)C)c4cccnc4c23)cc(OC)c1OC`, the growth in the test with SR leukemia is 8.77% (active); with RPMI-8226 leukemia it was -7.46% (active); with OVCAR-8 ovarian, -5.22% (active); with OVCAR-5 ovarian, 44.8%; with OVCAR-4 ovarian, -43.9% (active); in the test on SK-OV-3 ovarian, -10.8% (active). Moreover, the growth with IGROV1 ovarian was 9.72% (active); in the test on OVCAR-3 ovarian it was -25.6% (active); in the test with HS 578T breast, 14.4%; with NCI/ADR-RES ovarian it was 5.27% (active); with T-47D breast, 37%; with BT-549 breast it was 41.6%. Besides, the growth with MDA-MB-435 melanoma is 18.1%; with SW-620 colon, 17.4%; in the test on MCF7 breast, 3.86% (active); with HCT-116 colon it was -21.8% (active); in the test on HCC-2998 colon, 17.1%; with KM12 colon it was 18.7%.

For the compound `CN1CCN(c2nc(-c3csc(-c4cccs4)n3)cc3ccccc23)CC1`, the growth in the test on SR leukemia is 2.45% (active); with RPMI-8226 leukemia, 13.3%; in the test with OVCAR-8 ovarian, 75.6%; in the test on OVCAR-5 ovarian it was 87.7%; in the test with OVCAR-4 ovarian, 57.9%; in the test with SK-OV-3 ovarian, 90.8%. The growth with IGROV1 ovarian was 23.1%; with OVCAR-3 ovarian, 39.9%; in the test on HS 578T breast, 71.3%; in the test with NCI/ADR-RES ovarian, 70.8%; in the test with T-47D breast, 52.1%; with BT-549 breast it was 70.4%. Besides, the growth in the test with MDA-MB-435 melanoma is 12.2%; in the test with SW-620 colon, 9.06% (active); in the test with MCF7 breast, 40.8%; in the test with HCT-116 colon, 46.7%; with HCC-2998 colon it was -38.2% (active); in the test on KM12 colon, 5.42% (active).

For the compound `Nc1ccccc1NC(=O)c1ccc(CN2CCC/C(=C\c3ccccn3)C2=O)cc1`, the growth with SR leukemia is 14.1%; in the test with RPMI-8226 leukemia it was 11.8%; in the test on OVCAR-8 ovarian, 26.4%; with OVCAR-5 ovarian, 20.9%; with OVCAR-4 ovarian it was 47.6%; in the test on SK-OV-3 ovarian, 48.2%. Besides, the growth was 21.2% in the test on IGROV1 ovarian; 27.6% in the test on OVCAR-3 ovarian; 36.2% in the test with HS 578T breast; 28.7% in the test on NCI/ADR-RES ovarian; 8.73% (active) with T-47D breast; 52.9% in the test with BT-549 breast. Moreover, the growth was -42.7% (active) in the test with MDA-MB-435 melanoma; 12.3% with SW-620 colon; 6.01% (active) with MCF7 breast; 5.7% (active) with HCT-116 colon; 31.5% with HCC-2998 colon; 25.2% in the test on KM12 colon.

Consider `COc1cc(-c2cc3cc(O)ccc3oc2=O)cc(OC)c1OC`, for which the growth in the test with SR leukemia was 84%; with RPMI-8226 leukemia it was 91.7%; in the test with OVCAR-8 ovarian, 93.8%; in the test with OVCAR-5 ovarian, 88.8%; in the test on OVCAR-4 ovarian it was 97.3%; in the test on SK-OV-3 ovarian, 102%. Moreover, the growth is 98.7% in the test with IGROV1 ovarian; 114% in the test with OVCAR-3 ovarian; 81.6% in the test with HS 578T breast; 91.2% in the test on NCI/ADR-RES ovarian; 75.7% in the test on T-47D breast; 106% with BT-549 breast. Besides, the growth in the test on MDA-MB-435 melanoma was 90.7%; in the test with SW-620 colon, 108%; with MCF7 breast, 87.2%; in the test on HCT-116 colon it was 88.9%; in the test on HCC-2998 colon it was 116%; in the test with KM12 colon, 93.2%.

With `c1cc(N2CCCC2)c2nc(-c3[nH]ncc3Nc3ncnc4[nH]ccc34)[nH]c2c1`, the growth in the test with SR leukemia was 5.49% (active); in the test on RPMI-8226 leukemia, -7.49% (active); in the test with OVCAR-8 ovarian, 1.75% (active); in the test on OVCAR-5 ovarian, -9.59% (active); in the test on OVCAR-4 ovarian, -13.6% (active); in the test with SK-OV-3 ovarian, -8.07% (active). In addition, the growth in the test on IGROV1 ovarian was -17.9% (active); in the test on OVCAR-3 ovarian, -14% (active); in the test on HS 578T breast it was -4.25% (active); with NCI/ADR-RES ovarian, -21.1% (active); with T-47D breast, 0.99% (active); in the test on BT-549 breast, -37% (active). The growth with MDA-MB-435 melanoma was -80.8% (active); in the test on SW-620 colon, 2.01% (active); in the test with MCF7 breast, -23% (active); in the test on HCT-116 colon it was -9.45% (active); in the test on HCC-2998 colon, -30.4% (active); in the test on KM12 colon, -20.4% (active).

Regarding `C=C(C)[C@@H]1CC[C@]2(C(=O)OC)CC[C@]3(C)[C@H](CC[C@@H]4[C@@](C)(CC/C(N)=N/O)[C@H](C(=C)C)CC[C@]43C)[C@@H]12`, the growth with SR leukemia is 69.2%; in the test with RPMI-8226 leukemia, 93%; with OVCAR-8 ovarian it was 102%; in the test with OVCAR-5 ovarian, 105%; in the test on OVCAR-4 ovarian, 92.1%; in the test on SK-OV-3 ovarian, 115%. Besides, the growth is 107% in the test on IGROV1 ovarian; 103% in the test on OVCAR-3 ovarian; 93.9% with HS 578T breast; 101% in the test on NCI/ADR-RES ovarian; 91% in the test on T-47D breast; 97.8% in the test with BT-549 breast. In addition, the growth with MDA-MB-435 melanoma is 101%; in the test with SW-620 colon it was 97.4%; with MCF7 breast, 88.3%; in the test with HCT-116 colon it was 89.8%; in the test with HCC-2998 colon it was 96.3%; in the test on KM12 colon, 99.1%.

Consider `N#C/C(=C\c1ccc(-c2ccc(Br)cc2)o1)c1nc(-c2ccco2)cs1`, for which the growth was 95.6% in the test with SR leukemia; 61.4% in the test on RPMI-8226 leukemia; 99.8% with OVCAR-8 ovarian; 63.4% with OVCAR-5 ovarian; -6.53% (active) in the test on OVCAR-4 ovarian; 91% with SK-OV-3 ovarian. In addition, the growth in the test on IGROV1 ovarian was 60.9%; in the test on OVCAR-3 ovarian, 106%; in the test on HS 578T breast it was 100%; in the test with NCI/ADR-RES ovarian, 99.8%; in the test on T-47D breast it was -26.4% (active); with BT-549 breast, 98%. Moreover, the growth with MDA-MB-435 melanoma is 98.2%; in the test with SW-620 colon, 95.6%; in the test with MCF7 breast, 15.4%; in the test on HCT-116 colon, 95.6%; in the test on HCC-2998 colon, 34.1%; in the test on KM12 colon, 59.4%.

With `CCCCC[C@H]1C/C=C2/C(=O)C(Cl)=C[C@@H]2C/C=C\CCCC(=O)O1`, the growth in the test with SR leukemia is 2.6% (active); in the test on RPMI-8226 leukemia, -23.5% (active); in the test on OVCAR-8 ovarian, -19.1% (active); with OVCAR-5 ovarian, -64.9% (active); with OVCAR-4 ovarian, 16.3%; in the test with SK-OV-3 ovarian it was -15.2% (active). Further, the growth with IGROV1 ovarian is -61% (active); in the test with OVCAR-3 ovarian it was -89.5% (active); in the test on HS 578T breast, 29.7%; in the test on NCI/ADR-RES ovarian, 12.1%; in the test with T-47D breast, -33.7% (active); in the test with BT-549 breast it was -77.3% (active). Also, the growth with MDA-MB-435 melanoma is -48.2% (active); in the test with SW-620 colon it was -48.8% (active); in the test with MCF7 breast, 0.987% (active); in the test with HCT-116 colon, -86.9% (active); in the test on HCC-2998 colon, -68.7% (active); in the test on KM12 colon, -33.9% (active).

For `NC1=C(C/C(N)=N\O)C(c2ccccc2Cl)c2c(ccc3ccccc23)O1` (stereo not drawn), the growth was 54.7% in the test on SR leukemia; 81.9% in the test with RPMI-8226 leukemia; 90.7% with OVCAR-8 ovarian; 100% in the test on OVCAR-5 ovarian; 110% in the test on OVCAR-4 ovarian; 92.2% in the test on SK-OV-3 ovarian. Besides, the growth was 59.2% in the test on IGROV1 ovarian; 77.9% in the test with OVCAR-3 ovarian; 83.9% in the test with HS 578T breast; 57.6% in the test on NCI/ADR-RES ovarian; 84.8% with T-47D breast; 89.3% with BT-549 breast. The growth with MDA-MB-435 melanoma was 3.52% (active); in the test with SW-620 colon it was 63.1%; in the test with MCF7 breast, 68.5%; in the test on HCT-116 colon it was 83.8%; with HCC-2998 colon it was 97.1%; with KM12 colon it was 67.5%.

Turning to `C=C(C)[C@@H]1CC[C@]2(CN)CC[C@]3(C)[C@H](CC[C@@H]4[C@@](C)(CCCN)[C@H](C(=C)C)CC[C@]43C)[C@@H]12`, the growth with SR leukemia was -3.93% (active); with RPMI-8226 leukemia, 58.5%; with OVCAR-8 ovarian, 94.1%; in the test with OVCAR-5 ovarian it was 103%; in the test on OVCAR-4 ovarian, 102%; in the test with SK-OV-3 ovarian, 107%. The growth in the test with IGROV1 ovarian was 86.9%; with OVCAR-3 ovarian, 89.4%; in the test on HS 578T breast, 89.4%; in the test on NCI/ADR-RES ovarian it was 94.5%; in the test on T-47D breast, 88.6%; in the test with BT-549 breast it was 92.1%. Further, the growth is 96.2% with MDA-MB-435 melanoma; 88.9% in the test with SW-620 colon; 71.8% with MCF7 breast; 50.1% in the test with HCT-116 colon; 77% in the test on HCC-2998 colon; 88.1% in the test on KM12 colon.

As for `C/C(Cc1ccc(Cl)cc1)=C(/c1ccc(Cl)cc1)c1ccc(OCCN2CCCC2)cc1`, the growth with SR leukemia was 9.32% (active); with RPMI-8226 leukemia, 48.3%; with OVCAR-8 ovarian, 83.8%; with OVCAR-5 ovarian, 86%; with OVCAR-4 ovarian, 78.4%; with SK-OV-3 ovarian, 99%. In addition, the growth is 71.8% with IGROV1 ovarian; 70.5% in the test on OVCAR-3 ovarian; 79.1% in the test with HS 578T breast; 84.4% in the test on NCI/ADR-RES ovarian; 66.3% in the test on T-47D breast; 99.2% in the test on BT-549 breast. Moreover, the growth was 82% with MDA-MB-435 melanoma; 58.6% with SW-620 colon; 31% with MCF7 breast; 30.7% with HCT-116 colon; 68.7% in the test on HCC-2998 colon; 53.8% in the test with KM12 colon.
